# Screening results (PubChem BioAssay)
# DSG3 Ab inh – inhibitors of pemphigus antibody binding to human desmoglein-3. P32926. DSG3-coupled beads, scFv-anti-DSG3-GFP binding, flow cytometry; stronger effect = lower value. actives 0.48% (n = 310,000). binding (percent of control), % at 10 µM;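 active means binding more than 3 SD below its plate's average and above zero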;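 further: hits lower antibody fragment binding to DSG3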
# PAFAH2 inh – inhibitors of human PAFAH2; actives 0.99% (n = 340,000); Q99487; recombinant PAFAH2, FP-rhodamine activity probe, fluorescence polarization; inhibition, % at 3.39 µM; AID 492956;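 active means inhibition above the mean over all tested compounds plus 3 SD, cut at about 30% in these data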;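 further: inhibitors block probe labeling of enzyme so polarization drops; 0% = enzyme with DMSO and 100% = wells lacking PAFAH2 protein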
# PAFAH1B3 FP inh – PAFAH1B3 (human) inhibition | Q15102 | recombinant PAFAH1B3, FP-rhodamine probe, fluorescence polarization | inhibition, % at 3.39 µM | actives 0.28% (n = 340,000);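 active means inhibition above the screen-wide average of all tested compounds plus 3 SD, cut at about 25% in these data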;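 further: 0% = enzyme with DMSO only and 100% = wells lacking PAFAH1B3 protein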
# Target sequence (Q15102 whole entry, looked up): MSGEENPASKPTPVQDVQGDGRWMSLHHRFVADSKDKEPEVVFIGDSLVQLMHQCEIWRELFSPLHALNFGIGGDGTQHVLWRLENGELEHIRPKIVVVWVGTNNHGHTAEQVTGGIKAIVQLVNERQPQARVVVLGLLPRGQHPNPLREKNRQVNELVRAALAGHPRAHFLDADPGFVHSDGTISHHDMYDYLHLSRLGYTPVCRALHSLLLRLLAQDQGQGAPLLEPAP
# M18AAP inhibitor – PfM18AAP enzyme inhibition | recombinant PfM18AAP, H-Glu-NHMec fluorogenic cleavage | inhibition, % at 7.35 µM | actives 1.2% (n = 290,000) | AID 1822;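 active means inhibition above the campaign mean inhibition over all tested compounds plus 3 SD, cut at about 28% in these data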;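 further: 0% = plate median of test compound wells and 100% = 2 mM ZnCl2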
# pPAFAH inh – pPAFAH (human) enzyme inhibition; Q13093; recombinant pPAFAH, FP-rhodamine probe fluorescence polarization; inhibition, % at 3.39 µM; actives 1.5% (n = 330,000); AID 463082;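 active means inhibition above the mean inhibition across the screen plus 3 SD, cut at about 25% in these data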;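 further: inhibitors block binding of the rhodamine activity-based probe so polarization drops; 0% = enzyme with DMSO and 100% = wells lacking pPAFAH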
# PAFAH1B2 inh – blocks human PAF acetylhydrolase 1b catalytic subunit 2 | recombinant PAFAH1B2, FP-rhodamine activity probe, fluorescence polarization | AID 492953 | P68402 | inhibition, % at 3.39 µM | actives 1.2% (n = 340,000);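 active means inhibition above the mean of all tested compounds plus 3 SD, cut at about 24% in these data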;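 further: 0% = enzyme with DMSO and 100% = wells lacking PAFAH1B2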
# Target sequence (P68402 whole entry, looked up): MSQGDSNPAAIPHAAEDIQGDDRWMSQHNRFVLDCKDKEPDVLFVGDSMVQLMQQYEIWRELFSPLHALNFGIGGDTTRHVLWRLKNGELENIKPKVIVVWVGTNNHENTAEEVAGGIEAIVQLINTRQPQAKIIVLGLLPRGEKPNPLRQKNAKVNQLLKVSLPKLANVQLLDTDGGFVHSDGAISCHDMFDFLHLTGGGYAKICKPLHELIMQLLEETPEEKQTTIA
# * marks the source's active call; other numbers are inactive results; x = not tested or not shown. Shown are actives, neighbours in structure and some others; about 3.8% of the full set was active somewhere.
SMILES,DSG3 Ab inh,PAFAH2 inh,PAFAH1B3 FP inh,M18AAP inhibitor,pPAFAH inh,PAFAH1B2 inh
COc1cccc(-c2nnn(CC(=O)N(C3CCCCC3)C3CCS(=O)(=O)C3)n2)c1 (stereo unspecified),98,x,x,x,x,x
CSC(=O)NC12CC3CC(CC(C)(C3)C1)C2,97,2,-4,4,-3,28*
Nc1c(C(=O)Nc2ccccc2F)sc2nc(-c3cccnc3)ccc12,102,2,3,18,10,5
N#Cc1ccc2c(=O)n(-c3ccccc3)sc2c1,68*,x,x,x,x,x
C=CCn1c(-c2cc(-c3ccccc3)sc2N)n[nH]c1=S,96,x,x,28*,11,x
COc1cc(C(Nc2ccc(S(=O)(=O)N3CCC(C)CC3)cc2)C(=O)NCC2CCCO2)cc(OC)c1OC (stereo unspecified),95,-2,2,-11,6,25*
COc1ccccc1NS(=O)(=O)c1cc(NC(=O)c2cccs2)ccc1N1CCCCC1,102,-39,-32,-12,-27,-15
CCOC(=O)c1c(C)[nH]c(O)c1C=Nc1ccc(C(F)(F)F)cc1,106,13,31*,4,8,18
N#Cc1ccccc1S(=O)(=O)N1CCN(C(=O)C2CCCC2)CC1,108,-5,6,-11,3,0
O=C(O)c1ccccc1C1=Nc2ccc(O)cc2Oc2cc(O)ccc21,100,-73,8,5,28*,9
CN1CSC2=C(C#N)C(c3cccc(OCc4ccccc4)c3)CC(=O)N2C1 (stereo unspecified),100,32*,7,19,16,7
COc1ccc(CC(=O)OCc2csc(CC(=O)Nc3ccc(C)cc3)n2)cc1,92,10,13,x,27*,-3
Cc1cc2oc(=O)cc(-c3ccccc3)c2c(C)c1-c1ccc(O)cc1,103,-6,7,x,2,-1
O=C(Cc1ccccc1)Nc1ccc(N2CCCC2)cc1,93,5,2,5,33*,-4
O=C(N/N=C\c1ccccn1)c1cccc(C(=O)N/N=C\c2ccccn2)n1,102,-43,53*,x,7,42*
CC(=O)NC(Cc1ccc(C)cc1)C(=O)NC1CCN(C(=O)NCc2ccccc2)CC1 (stereo unspecified),92,2,4,-3,x,5
Cc1ccccc1NS(=O)(=O)c1cc2c3c(c1)C(C)C(=O)N3CCC2 (stereo unspecified),x,0,-4,-1,16,-4
O=C(CCCn1c(=O)[nH]c2ccccc2c1=O)NCCSCc1ccccc1,23*,-5,11,-12,10,7
COc1ccc(S(=O)(=O)N2CCCCC2)cc1NC(=O)CNc1ccc(F)cc1C,100,17,5,x,0,5
CCCCc1cc(=O)oc2cc(C)cc(OCC(=O)Nc3ccccn3)c12,3.8*,-4,1,4,0,8
Cc1cc(C)n(C(=O)CCCn2cc([N+](=O)[O-])cn2)n1,x,-2,4,5,2,3
N/C(=N\OC(=O)c1ccccc1)c1cccnc1,88,-2,5,-1,-1,-2
Cc1cc(C)c([N+](=O)[O-])cc1-c1ccc(/C=N/c2c(-c3ccco3)nc3ccccn23)o1,94,17,8,15,32*,5
CCCc1cc(-c2n[nH]c(C)c2-c2ccc(C(=O)OCC)o2)c(O)cc1O,97,0,7,13,7,1
O[C@H]1CN(CC2CCCCC2)[C@@H](c2ccccc2)C[C@@H]1n1cc(C2CC2)nn1,103,x,x,x,x,x
SMILES,DSG3 Ab inh,PAFAH2 inh,PAFAH1B3 FP inh,M18AAP inhibitor,pPAFAH inh,PAFAH1B2 inh
CNS(=O)(=O)c1ccc(CNC[C@H]2O[C@@H](n3cc(C)c(=O)[nH]c3=O)C[C@@H]2O)cc1,108,x,x,x,x,x
NNC(=O)c1oc2nc(-c3ccccc3)cc(-c3ccccc3)c2c1N,460,6,16,2,6,5
CCOc1ccc(NS(=O)(=O)c2cc3c4c(c2)CCN4C(=O)CC3)cc1,112,2,0,x,25*,1
CCC(CO)Oc1cc(NC(=O)Cc2ccccc2)c2ncn(C(C)C)c2c1 (stereo unspecified),103,16,1,x,26*,1
CC(C)c1ccc(/C=N/n2c(COc3ccccc3)n[nH]c2=S)cc1,96,35*,24,9,10,29*
Brc1ccc(-n2cccc2/C=N/n2cnnc2)cc1,x,-2,-8,31*,5,23
NC(CSC(c1ccccc1)(c1ccccc1)c1ccc2c(c1)OCO2)C(=O)O (stereo unspecified),93*,x,x,x,x,x
CC(C)N(Cc1ccccc1)C(=O)COC(=O)CCC(=O)c1ccc(F)cc1,106,0,3,x,2,5
O=S(=O)(Nc1ccc(F)cc1)c1ccc(NC(=S)Nc2ccccc2)cc1,94,2,2,-2,25*,-2
Cn1c(=O)c2ccccc2n2c(CCl)nnc12,27*,-6,12,-10,3,1
O=C(NCc1ccco1)C1(c2ccccc2)CCCC1,96,5,12,1,6,14
C[C@H](NC(=O)C1CCN(S(=O)(=O)c2ccccc2)CC1)C(=O)NCc1ccc(F)cc1,98,-1,3,-10,5,6
CN(Cc1ccccc1)C(=O)COC(=O)C12CC3CC(CC(Br)(C3)C1)C2,95,-18,10,x,2,42*
C=C(CN(C)C)C(=O)c1ccc(OC2OC(COC(C)=O)C(OC(C)=O)C(OC(C)=O)C2OC(C)=O)cc1 (stereo unspecified),88,0,4,x,x,4
O=C(O)CN1C(=O)/C(=C\c2cccc(OCc3ccc(Cl)cc3)c2)SC1=S,113,5,11,4,0,62*
CC(C)C(NC(=O)/C(=C/c1ccco1)NC(=O)c1ccc(Br)o1)C(=O)O (stereo unspecified),98,-4,9,15,2,8
O=C(c1ccc([N+](=O)[O-])cc1[N+](=O)[O-])n1cnc2ccccc21,79*,6,13,7,5,9
CCN1CCN(S(=O)(=O)c2ccc(C(C)(C)C)cc2)CC1,108,-39,8,-2,6,4
O=C(COc1ccc(S(=O)(=O)Nc2ccccc2)cc1)NCc1cccnc1,89,0,8,0,29*,-1
COc1cc(C(=O)O/N=C2/C=C(C)C(=O)C=C2C)cc(OC)c1OC,91,0,13,-1,6,0
O=C(NNc1c2ccccc2nc2ccccc12)c1ccccc1O,86,22,14,-5,32*,14
CCCCN1C(=O)C(CC(=O)NC(c2ccccc2)c2ccccc2)CC(C(=O)N(C(C)C)C(C)C)=C1C (stereo unspecified),98,x,x,x,x,x
COc1cc(C(=O)NCCc2ccc3c(c2)OCCO3)ccc1OCC(=O)N1CCOCC1,108,-7,5,-2,5,7
Cc1cc(C(=O)O)ccc1-n1c(C)ccc1C,x,x,x,19,50*,x
COc1ccc(S(=O)(=O)N(C)[C@H]2C[C@H]3c4cc(Oc5ccccc5C)ccc4CCN3C(=O)[C@H]2[C@H](C)O)cc1,103,x,x,x,x,x
